PubChem BioAssay (NCATS)
Results filed as inconclusive are left out. A number with no mark means an inactive call. Calls of active or inactive are those of the source. Calls follow the shape of the dose curve; as a rule, active = well fitted curve in the direction sought with a large enough effect; inconclusive = small, poorly fitted or top-dose-only effect, or another doubt; inactive = no such curve, though single readings can be large; an effect the other way counts as inactive or inconclusive.

Key:
[1] = BET inhibitor-based combinations targeting novel dependencies in MECOM-rearranged (r) AML: SET-2 cell line (AID 2202231); conditions: SET-2 AML cells viability, CellTiter-Glo luminescence, 48 h; viability: stronger effect = lower value, concentration not given here; also: nearly all actives have a fitted effect of over 35% in size; also: potency is read from the fitted curve at half-maximal effect;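 as to viability: plate controls were DMSO treated cells for no effect and wells without cells for full effect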
How it was run: (§1)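 Readout: CellTiter-Glo luminescence. Exposure: 48 h, 11 concentrations, 500 cells/well. Metric: AUC and within-line Z-AUC after DMSO/empty-well normalization.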

[2] = BET inhibitor-based combinations targeting novel dependencies in MECOM-rearranged (r) AML: OCI-AML3 cell line (AID 2202232); conditions: Potency: OCI-AML3 viability; also: nearly all actives have a fitted effect of over 35% in size; also: potency is read from the fitted curve at half-maximal effect;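 as to viability (% of control): series mostly up to about 46 µM; plate controls were DMSO vehicle wells for no effect and wells without cells for full effect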
How it was run: as §1

[3] = BET inhibitor-based combinations targeting novel dependencies in MECOM-rearranged (r) AML: MV-4-11 cell line (AID 2202233);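 also: plate controls were DMSO for no effect and blank wells for full effect; nearly all actives have a fitted effect of over 45% in size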
How it was run: (§2)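 Seeding density was 500 cells/well, and drug exposure lasted 48 hr under standard culture conditions. Read-out used CellTiter-Glo reagent with a 15 min room-temperature incubation before luminescence measurement; AUC and Z-AUC summarize the normalized responses.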

[4] = BET inhibitor-based combinations targeting novel dependencies in MECOM-rearranged (r) AML: UCSD-AML1 cell line (AID 2202235); also: nearly all actives have a fitted effect of over 40% in size; also: potency is read from the fitted curve at half-maximal effect;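 as to viability (% of control): series mostly up to about 46 µM; plate controls were DMSO vehicle wells for no effect and blank wells for full effect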
How it was run: as §2

[5] = BET inhibitor-based combinations targeting novel dependencies in MECOM-rearranged (r) AML: AML-191 cell line (AID 2202236; also: nearly all actives have a fitted effect of over 35% in size; also: potency is read from the fitted curve at half-maximal effect;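 as to viability (% of control): plate controls were vehicle wells for no effect and wells without cells for full effect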)
How it was run: as §1

[6] = BET inhibitor-based combinations targeting novel dependencies in MECOM-rearranged (r) AML: AML-194 cell line (AID 2202237; also: nearly all actives have a fitted effect of over 40% in size; also: potency is read from the fitted curve at half-maximal effect;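 as to viability (% of control): plate controls were vehicle wells for no effect and wells without cells for full effect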)
How it was run: as §1

[7] = BET inhibitor-based combinations targeting novel dependencies in MECOM-rearranged (r) AML: HNT-34 cell line (AID 2202234); also: nearly all actives have a fitted effect of over 35% in size; also: potency is read from the fitted curve at half-maximal effect;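 as to viability (% of control): plate controls were vehicle wells for no effect and cell-free wells for full effect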
How it was run: as §2

## C[C@H]1C[C@H]2[C@@H]3CCC4=CC(=O)C=C[C@]4(C)[C@H]3C(=O)C[C@]2(C)[C@@]1(O)C(=O)CO
[1]
  viability: 116%
[2]
  Potency: inactive
[3]
  Potency: inactive
[4]
  Potency: inactive
[5]
  Potency: inactive
[6]
  Potency: inactive

## CN1CCN(C(=O)[C@H]2[C@@H](C(=O)O)[C@H]3CC[C@@H]2O3)CC1
[1]
  viability: 113%
[2]
  viability (% of control): 112% [at 8.46 µM]
[3]
  viability, % of control: 111% [at 8.46 µM]
[4]
  viability (% of control): 104% [at 8.46 µM]
[5]
  viability (% of control): 93.9% [at 8.46 µM]
[6]
  viability (% of control): 96.1% [at 8.46 µM]

## CN1C(C(=O)Nc2ccccn2)=C(O)c2sccc2S1(=O)=O
[1]
  viability: 113%
[2]
  Potency: inactive
[7]
  Potency: inactive
[4]
  Potency: inactive
[5]
  Potency: inactive
[6]
  Potency: inactive

## Cc1[nH]nc2ncc(C(=O)N3CCC[C@H]3c3ccc(Cl)cc3)cc12
[1]
  viability: 105%
[2]
  Potency: inactive
[7]
  Potency: inactive
[4]
  Potency: inactive
[5]
  Potency: inactive
[6]
  Potency: inactive

## O=C(O)CC(C(=O)O)n1c(O)c(C2=c3cc(Br)ccc3=NC2=O)sc1=S (configuration not stated)
[1]
  viability: 100%
[2]
  Potency: inactive
[7]
  Potency: inactive
[4]
  Potency: inactive
[5]
  Potency: inactive
[6]
  Potency: inactive

## C[C@@H](O[C@H]1OCCN(Cc2n[nH]c(=O)[nH]2)[C@@H]1c1ccc(F)cc1)c1cc(C(F)(F)F)cc(C(F)(F)F)c1
[1]
  Potency: 20900 nM (active)
[2]
  Potency: 18600 nM (active)
[7]
  Potency: 18600 nM (active)
[5]
  Potency: 16600 nM (active)

## CCC(=C/[C@H](C)C/C=C/C(C)=C/[C@@H](C)C(=O)[C@@H](C)[C@H](O)[C@@H](C)C/C(C)=C/C(=O)O)/C=C/[C@@H]1OC(=O)C=C[C@@H]1C
[1]
  Potency: 7.4 nM (active)
[2]
  Potency: 4.2 nM (active)
[7]
  Potency: 3.7 nM (active)
[4]
  Potency: 3.3 nM (active)
[5]
  Potency: 3 nM (active)
[6]
  Potency: 1.9 nM (active)

## Cn1cc(CNCC2CCN(c3ncc(C(=O)NO)cn3)CC2)c2ccccc21
[1]
  Potency: 148 nM (active)
[2]
  Potency: 118 nM (active)
[7]
  Potency: 118 nM (active)
[4]
  Potency: 105 nM (active)
[5]
  Potency: 148 nM (active)
[6]
  Potency: 332 nM (active)

## CN1CCN(c2ccc3nc(-c4cc(C(C)(C)C)c(OCCCC(=O)NCCCN=[N+]=[N-])c(C(C)(C)C)c4)[nH]c3c2)CC1
[1]
  Potency: 10500 nM (active)
[2]
  Potency: 10500 nM (active)
[7]
  Potency: 9340 nM (active)
[5]
  Potency: 9340 nM (active)
[6]
  Potency: 8330 nM (active)

## CS[C@H]1SC[C@@H]2C(=O)N(C)[C@H](C(C)C)C(=O)OC[C@H](NC(=O)c3cnc4ccccc4n3)C(=O)N[C@H](C)C(=O)N(C)[C@H]1C(=O)N(C)[C@H](C(C)C)C(=O)OC[C@H](NC(=O)c1cnc3ccccc3n1)C(=O)N[C@H](C)C(=O)N2C
[1]
  Potency: 14.8 nM (active)
[2]
  Potency: 4.7 nM (active)
[7]
  Potency: 6.6 nM (active)
[4]
  Potency: 5.3 nM (active)
[5]
  Potency: 13.2 nM (active)
[6]
  Potency: 13.2 nM (active)

## O=C1CC(c2c[nH]c3ccc(F)cc23)C(=O)N1 (configuration not stated)
[1]
  viability: 111%
[2]
  Potency: inactive
[7]
  Potency: inactive
[4]
  Potency: inactive
[5]
  Potency: inactive
[6]
  Potency: inactive

## C#CCN(C)CC1=Cc2ccccc2Oc2ccccc21
[1]
  viability: 106%
[2]
  Potency: inactive
[7]
  Potency: inactive
[4]
  Potency: inactive
[5]
  Potency: inactive
[6]
  Potency: inactive

## CCC1=C[C@@H]2CN(C1)Cc1c([nH]c3ccccc13)[C@@](C(=O)OC)(c1cc3c(cc1OC)N(C)[C@H]1[C@@](O)(C(=O)OC)[C@H](OC(C)=O)[C@]4(CC)C=CCN5CC[C@]31[C@@H]54)C2
[1]
  Potency: 7230 nM (active)
[2]
  Potency: 257 nM (active)
[7]
  Potency: 229 nM (active)
[4]
  Potency: 407 nM (active)
[5]
  Potency: 645 nM (active)
[6]
  Potency: 645 nM (active)

## C#Cc1cccc(Nc2ncnc3cc4c(cc23)OCCOCCOCCO4)c1
[1]
  viability: 93.5%
[2]
  Potency: inactive
[7]
  Potency: 18600 nM (active)
[6]
  Potency: inactive

## Cc1cc(C)c2c(c1)[C@@H](N(Cc1cc(C(F)(F)F)cc(C(F)(F)F)c1)c1nnn(C)n1)CCCN2CC1CCC(C(=O)O)CC1 (some centres not stated)
[1]
  viability: 101%
[2]
  Potency: 8330 nM (active)
[7]
  Potency: 18600 nM (active)
[4]
  Potency: inactive
[6]
  Potency: inactive

## Nc1ccc(F)cc1NC(=O)c1ccc(CNC(=O)/C=C/c2cccnc2)cc1
[1]
  Potency: 13200 nM (active)
[2]
  Potency: 4170 nM (active)
[7]
  Potency: 4170 nM (active)
[4]
  Potency: 5250 nM (active)
[5]
  Potency: 16600 nM (active)
[6]
  Potency: 14800 nM (active)

## NC(=S)N/N=C/c1ncccc1N
[1]
  Potency: 16600 nM (active)
[2]
  Potency: 5250 nM (active)
[7]
  Potency: 16600 nM (active)
[4]
  Potency: 5900 nM (active)
[5]
  Potency: 23500 nM (active)
[6]
  Potency: 20900 nM (active)

## Cc1ccc(NC(=O)c2ccc3c(c2)OCCO3)cc1NC(=O)c1ccc2nc(OCCN3CCCC3)ccc2c1
[1]
  Potency: 144 nM (active)
[2]
  Potency: 257 nM (active)
[7]
  Potency: 45.6 nM (active)
[4]
  Potency: 129 nM (active)
[6]
  Potency: 204 nM (active)

## COc1ccnc(CS(=O)c2nc3ccc(OC(F)F)cc3[nH]2)c1OC (configuration not stated)
[1]
  viability: 114%
[2]
  Potency: 23500 nM (active)
[7]
  Potency: inactive
[4]
  Potency: inactive
[5]
  Potency: inactive
[6]
  Potency: inactive

## CC(C)Cc1ccc([C@@H](C)C(=O)NS(C)(=O)=O)cc1
[1]
  viability: 112%
[2]
  Potency: inactive
[7]
  Potency: inactive
[5]
  Potency: inactive
[6]
  Potency: inactive
